Assay results taken from PubChem BioAssay (NCATS).
Records with an inconclusive call do not appear. Activity calls are given as the source filed them. Unless noted, calls come from the whole dose curve; as a rule, active = well fitted curve in the direction sought with a large enough effect; inconclusive = small, poorly fitted or top-dose-only effect, or another doubt; inactive = no such curve, though single readings can be large; an effect the other way counts as inactive or inconclusive.

Legend:
[1] = Cell Viability - Jurkat (AID 426;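 active = dose-dependent loss of cell ATP signal giving a full or clear fitted curve, ranked by lower potency value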;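 note: potency is the fitted concentration of half-maximal effect; cells exposed to compound for 40 hours at 37 °C before ATP read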); settings: qHTS
Outline: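 Cytotoxicity was scored as loss of cellular ATP, measured by luciferase-based luminescence, in Jurkat clone E6-1 cells after 40 h compound treatment; tamoxifen and doxorubicin served as positive controls.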

[2] = Cell Viability - NIH 3T3 (AID 541); settings: NIH 3T3 cell viability, qHTS; activity change, negative = cytotoxicity: at 92.2 µM (top of the series);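 note: cells exposed to compound for 40 hours; plate controls were DMSO alone for no effect and tamoxifen positive control for full effect; nearly all actives have a fitted effect of over 25% in size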
Outline: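 In this cytotoxicity screen, acute toxicity is scored as an ATP drop measured by CellTiter-Glo in NIH 3T3 fibroblasts following a 40 hr, 37 °C incubation with compound.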

[3] = Cellular Toxicity (caspase-3) MRC-5 (AID 659); settings: MRC-5 cells, luminescence, normalized: DMSO 0%, 10 µM staurosporine 100%; series mostly up to 91.7 µM
Outline: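 MRC-5 fibroblasts, 1500/well; 16 h cpd, 37 °C; Caspase-Glo 3/7, 1 h RT; lumi read. Norm: DMSO = 0%, 10 uM staurosporine = 100%. Hill-fit AC50 from qHTS conc-response.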

[4] = Cellular Toxicity (caspase-3) NIH 3T3 (AID 666); settings: NIH 3T3 caspase-3 activation, apoptosis/toxicity; series mostly up to 92.2 µM;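 note: caspase signal read after 16 h compound exposure; 0% = DMSO basal and 100% = 100 µM tamoxifen stimulation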
Outline: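 Activity: caspase-3/7 induction, NIH 3T3 cells, 16 hr treatment at 37°C, luminescent Caspase-Glo detection; AC50 via Hill equation.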

[5] = MultiTox-Fluor Cytotoxicity Assay - LYMP1-002 - Live Cells (AID 955); settings: LYMP1-002 lymphoblastoid live-cell protease fluorescence viability; series mostly up to 46.1 µM;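 note: cells exposed to compound for 16 hours; % is set by controls: 0 for no effect and ±100 for the full control effect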
Outline: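 In this qHTS viability format, lymphoblastoid cells (LYMP1-002, human) received compound for 16 hr at 37 C. Fluorogenic GF-AFC cleavage by viable cells was detected at 405/510 nm after 1 h at room temperature.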

[6] = Cell Viability - LYMP2-016 (AID 984); settings: LYMP2-016 lymphoblastoid cell viability, qHTS; series mostly up to 92.2 µM; note: nearly all actives have a fitted effect of over 55% in size; note: potency is the fitted concentration of half-maximal effect
Outline: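 Cytotoxicity was scored by luminescent ATP content (CellTiter-Glo) after 24 h compound exposure at 37 C of a human lymphoblastoid line at 2500 cells/well. Concentration-response data were fitted to the Hill equation for AC50.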

[7] = Cell Viability - LYMP1-002 - Assay at 24 hr (AID 993); settings: LYMP1-002 lymphoblastoid cells viability; series mostly up to 92.2 µM; note: % is set by controls: 0 for no effect and ±100 for the full control effect
Outline: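 Viability was judged from intracellular ATP using a luciferase read-out, following a 24-hour compound incubation at 37 C of lymphoblastoid cells seeded at 2500 per well. Concentration-response data were fitted to the Hill equation for AC50.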

[8] = molecular target: Vitamin D3 receptor (Homo sapiens) (UniProt P11473); assay: qHTS assay for small molecule agonists of vitamin D receptor signaling (AID 588543; calls by dose curve;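 note: 0% = DMSO basal and 100% = reference agonist control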); settings: HEK293T VDR-UAS-bla, beta-lactamase ratio, 16 h; series mostly up to 76.8 µM
Vitamin D3 receptor (Homo sapiens), sequence (P11473 whole entry, looked up): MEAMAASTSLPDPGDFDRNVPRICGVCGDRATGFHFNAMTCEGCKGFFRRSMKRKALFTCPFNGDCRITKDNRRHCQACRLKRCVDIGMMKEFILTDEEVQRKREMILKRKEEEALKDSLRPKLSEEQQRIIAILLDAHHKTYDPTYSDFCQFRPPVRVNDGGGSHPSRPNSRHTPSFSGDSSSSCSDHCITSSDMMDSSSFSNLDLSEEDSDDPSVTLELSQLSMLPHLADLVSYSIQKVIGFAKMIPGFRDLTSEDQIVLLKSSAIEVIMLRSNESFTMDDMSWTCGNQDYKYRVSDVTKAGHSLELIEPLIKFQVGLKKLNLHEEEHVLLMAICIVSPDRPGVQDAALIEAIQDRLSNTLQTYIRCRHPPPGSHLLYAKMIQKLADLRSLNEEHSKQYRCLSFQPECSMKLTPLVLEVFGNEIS
Outline: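 Agonist-mode beta-lactamase reporter: HEK293T VDR-UAS-bla cells in charcoal-stripped 2% FBS, compound series 16 h 37 C, CCF4 2 h RT. EC50 from Hill fit, scaled against DMSO and 50 nM calcitriol control.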

[9] = qHTS assay for small molecule disruptors of the mitochondrial membrane potential - 5 hr assay (AID 651755; calls by dose curve; note: % is set by controls: 0 for no effect and ±100 for the full control effect; nearly all actives have a fitted effect of over 40% in size); settings: JC-1-type ratio dye; series mostly up to 92.2 µM
Outline: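 Read-out: ratiometric Mito-MPS fluorescence, green monomer (ex 490/em 535) vs red mitochondrial aggregate (ex 540/em 590). HepG2 cells treated 5 hr at 37C before 30 min dye loading.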

[10] = molecular target: Nuclear receptor ROR-gamma (Homo sapiens) (UniProt P51449); assay: qHTS assay for small molecule antagonists of the retinoid-related orphan receptor gamma (ROR-gamma) signaling pathway (AID 651802); settings: ROR-gamma antagonist cell reporter assay; series mostly up to 92.2 µM; note: nearly all actives have a fitted effect of over 60% in size; note: potency is the fitted concentration of half-maximal effect
Nuclear receptor ROR-gamma (Homo sapiens), sequence (P51449 whole entry, looked up): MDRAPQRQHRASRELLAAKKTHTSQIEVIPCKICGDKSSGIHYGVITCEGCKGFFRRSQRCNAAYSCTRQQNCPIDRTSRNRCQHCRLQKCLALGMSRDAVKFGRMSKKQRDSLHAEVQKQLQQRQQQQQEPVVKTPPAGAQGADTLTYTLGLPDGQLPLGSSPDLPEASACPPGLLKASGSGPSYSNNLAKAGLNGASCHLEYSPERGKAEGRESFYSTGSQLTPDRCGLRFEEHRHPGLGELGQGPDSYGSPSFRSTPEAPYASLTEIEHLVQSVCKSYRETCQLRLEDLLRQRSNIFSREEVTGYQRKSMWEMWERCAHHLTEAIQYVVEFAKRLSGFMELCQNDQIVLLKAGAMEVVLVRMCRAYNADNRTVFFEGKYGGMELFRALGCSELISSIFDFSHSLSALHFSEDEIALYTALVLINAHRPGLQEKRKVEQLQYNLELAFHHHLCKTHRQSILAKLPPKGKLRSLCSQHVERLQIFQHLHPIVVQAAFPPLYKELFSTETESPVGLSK
Outline: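 Doxycycline-induced reporter activity in engineered CHO cells (TET-inducible ROR, RORE-LUC) was measured by luminescence after 16hr compound exposure at 37C.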

[11] = qHTS assay for small molecule antagonists of the retinoid-related orphan receptor gamma (ROR-gamma) signaling pathway - cell viability counter screen (AID 720652; active = well fitted curve in the direction sought with a large enough effect in the repeat runs; an effect the other way counts as inactive or inconclusive;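 note: CHO reporter cells with doxycycline-induced ROR-gamma expression; compound exposure lasted 16 hr before ATP read; % is set by controls: 0 for no effect and ±100 for the full control effect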); settings: RORgamma reporter cell line viability counter screen; series mostly up to 92.2 µM
Outline: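 ATP-based viability readout in the ROR-gamma reporter CHO cells after 16 hr compound exposure under doxycycline induction.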

[12] = qHTS assay for small molecule agonists of the antioxidant response element (ARE) signaling pathway measured by Nrf2-dependant transcriptional activity - cell viability counter screen (AID 720653; active = well fitted curve in the direction sought with a large enough effect in the repeat runs; an effect the other way counts as inactive or inconclusive; note: % is set by controls: 0 for no effect and ±100 for the full control effect); settings: ARE-bla HepG2 viability, CellTiter-Glo ATP luminescence, 16 h; active compounds read low
Outline: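 ARE-bla HepG2 cells treated with compounds for 16 h at 37C; this counter screen measures viability as intracellular ATP by CellTiter-Glo luminescence after 30 min at room temperature.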

[13] = qHTS assay for cell viability of the p53RE-bla HCT-116 cell line (AID 743292); settings: p53RE-bla HCT-116 viability, ATP luminescence, 16 h; series mostly up to 95 µM; note: % is set by controls: 0 for no effect and ±100 for the full control effect; nearly all actives have a fitted effect of over 55% in size
Outline: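 Viability of compound-treated p53RE-bla HCT-116 cells is taken from ATP-dependent luciferase luminescence. Treatment lasts 16 h at 37 C after a 5 h settling period; detection follows 30 min at room temperature.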

[14] = molecular target: Nuclear receptor subfamily 1 group I member 2 (Rattus norvegicus) (UniProt Q9R1A7); assay: qHTS assay for small molecule activators of the rat pregnane X receptor (rPXR) signaling pathway (AID 651751; call rule not given here; note: 0% is about no effect); settings: rPXR reporter cells, luciferase (One-Glo), 24 h
Nuclear receptor subfamily 1 group I member 2 (Rattus norvegicus), sequence (Q9R1A7 whole entry, looked up): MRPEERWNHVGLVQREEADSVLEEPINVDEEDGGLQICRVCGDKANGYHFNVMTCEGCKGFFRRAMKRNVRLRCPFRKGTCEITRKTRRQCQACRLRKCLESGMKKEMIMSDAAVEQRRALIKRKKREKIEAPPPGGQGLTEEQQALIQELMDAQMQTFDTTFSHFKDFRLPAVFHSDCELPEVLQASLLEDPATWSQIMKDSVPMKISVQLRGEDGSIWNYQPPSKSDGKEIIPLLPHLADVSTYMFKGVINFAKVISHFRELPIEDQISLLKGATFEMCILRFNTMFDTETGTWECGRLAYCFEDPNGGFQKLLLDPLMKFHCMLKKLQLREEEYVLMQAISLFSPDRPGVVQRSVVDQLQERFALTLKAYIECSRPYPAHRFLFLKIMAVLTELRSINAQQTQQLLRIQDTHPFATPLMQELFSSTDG

[15] = Cell Viability - Mesenchymal (AID 546); settings: mesenchymal cells viability, qHTS; series mostly up to 91.7 µM;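 note: cells exposed to compound for 40 hours before reading; 0% = DMSO only and -100% = 100 µM tamoxifen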
Outline: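 Human renal mesenchymal cells (glomerulus-derived), 1000 cells/well, 5 hr 37 °C pre-incubation; compound 40 hr, 37 °C; CellTiter-Glo, 20 min RT; luminescence; AC50 via Hill equation.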

[16] = MultiTox-Fluor Cytotoxicity Assay - LYMP1-001 - Dead Cells (AID 946); settings: LYMP1-001 lymphoblastoid cells, dead-cell protease fluorescence; series mostly up to 92.2 µM;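 note: 0% = DMSO and 100% = tetraoctylammonium bromide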
Outline: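 AC50 from Hill fit of concentration-response; data normalized to DMSO (basal) and 15 uM tetraoctylammonium bromide (100%). LYMP1-001 lymphoblastoid cells, 2500/well, 16 hr compound at 37 C; dead-cell protease fluorescence, Ex/Em 485/520.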

[17] = Cell Viability - LYMP1-003 - Assay at 24 hr (AID 963); settings: LYMP1-003 lymphoblastoid cell viability; series mostly up to 92.2 µM;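 note: plate controls were DMSO only for no effect and tetraoctylammonium bromide positive control for full effect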
Outline: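 The lymphoblastoid line was treated with titrated compounds for 24 hours, and viable cell number estimated from luciferase-based ATP luminescence.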

[18] = Cell Viability - LYMP2-015 (AID 971); settings: LYMP2-015 lymphoblastoid cell viability; series mostly up to 92.2 µM; note: nearly all actives have a fitted effect of over 55% in size; note: potency is the fitted concentration of half-maximal effect
Outline: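 AC50 values reflect Hill-model fits of ATP-based luminescence (CellTiter-Glo) from a human lymphoblastoid line, 2500 cells/well, treated 24 hr at 37 C.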

[19] = Cell Viability - LYMP2-024 (AID 988); settings: LYMP2-024 lymphoblastoid cell viability; series mostly up to 92.2 µM;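 note: cells exposed to compound for 24 hr at 37 °C; nearly all actives have a fitted effect of over 60% in size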; note: potency is the fitted concentration of half-maximal effect;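 for activity change, negative = cytotoxicity: plate controls were DMSO only for no effect and 92 µM tetraoctylammonium bromide for full effect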
Outline: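 Cells at 2500 per well received compound for 24 hr after a 5 hr settling period. Viability was scored by CellTiter-Glo luminescence, with AC50 from Hill fits.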

[20] = molecular target: Peroxisome proliferator-activated receptor alpha (Homo sapiens) (UniProt Q07869); assay: qHTS assay for small molecule agonists of the peroxisome proliferator-activated receptor alpha (PPARalpha) signaling pathway (AID 651778); settings: PathHunter PPARalpha complementation, chemiluminescence, 6 h; active compounds read high; note: % of control where 0% means no effect
Peroxisome proliferator-activated receptor alpha (Homo sapiens), sequence (Q07869 whole entry, looked up, the tested form may be a part): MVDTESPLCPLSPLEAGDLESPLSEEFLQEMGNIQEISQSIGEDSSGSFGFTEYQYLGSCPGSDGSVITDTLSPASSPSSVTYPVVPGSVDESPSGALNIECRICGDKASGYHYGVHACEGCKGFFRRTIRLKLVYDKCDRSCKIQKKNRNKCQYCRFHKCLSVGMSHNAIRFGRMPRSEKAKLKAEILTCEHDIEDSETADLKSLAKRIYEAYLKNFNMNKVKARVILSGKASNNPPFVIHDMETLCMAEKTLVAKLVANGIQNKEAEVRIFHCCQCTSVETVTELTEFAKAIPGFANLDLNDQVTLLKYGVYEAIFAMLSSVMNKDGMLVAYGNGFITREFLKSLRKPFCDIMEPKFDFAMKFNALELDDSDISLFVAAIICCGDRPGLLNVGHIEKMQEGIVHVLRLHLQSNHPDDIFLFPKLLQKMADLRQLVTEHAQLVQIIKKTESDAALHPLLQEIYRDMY
Outline: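 Enzyme-fragment complementation assay in which ligand-bound PPARalpha translocates and forms an active enzyme that generates chemiluminescence. Cells were plated overnight, exposed to compound for 6 hr at 37 C, and then given detection reagent for 60 min at room temperature.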

O=P(OCCCl)(OCCCl)OCCCl
inactive: Potency [1] > 92 µM | Potency [2] | outcome [3] | Potency [4] | outcome [5] | Potency [6] | Potency [7] | outcome [8] | Potency [9] | Potency [10] | Potency [11] | max response [12] 4.31% | Potency [13] | max response [14] 6.23%

C=COC(C)=O
inactive: Potency [1] > 92 µM | Potency [2] | Potency [15] | outcome [3] | Potency [4] | outcome [16] | outcome [5] | outcome [17] | Potency [18] | Potency [6] | Potency [19] | Potency [7] | outcome [8] | Potency [9] | max response [20] -3.52% | Potency [10] | Potency [11] | max response [12] 7.83% | Potency [13] | max response [14] 2.31%

N#CC(O)c1ccccc1 (stereo not drawn)
inactive: Potency [1] > 92 µM | Potency [2] | Potency [15] | outcome [3] | Potency [4] | outcome [16] | outcome [5] | outcome [17] | Potency [18] | Potency [6] | Potency [19] | Potency [7] | outcome [8] | Potency [9] | max response [20] 12.9% | Potency [10] | Potency [11] | max response [12] 12.9% | Potency [13] | max response [14] 0.679%

N#CCCC#N
inactive: Potency [1] > 92 µM | Potency [2] | Potency [15] | outcome [3] | Potency [4] | outcome [16] | outcome [5] | outcome [17] | Potency [18] | Potency [6] | Potency [19] | Potency [7] | outcome [8] | max response [20] -2.27% | Potency [10] | Potency [11] | max response [12] 1.41% | Potency [13] | max response [14] 2.24%

N#C/C=C/C#N
inactive: outcome [3] | Potency [4] | outcome [16] | outcome [5] | Potency [7] | outcome [8] | Potency [9] | max response [20] -6.4% | Potency [11] | max response [12] -28.1% | Potency [13] | max response [14] -4.77%
active: Potency [1] 20.8 µM | activity change, negative = cytotoxicity [2] -156% | Potency [18] 50.1 µM | Potency [6] 39.8 µM | Potency [19] 31.6 µM | Potency [10] 23.7 µM

CN(C)c1ccc(N=Nc2ccccc2)cc1
inactive: Potency [15] | outcome [3] | outcome [16] | outcome [5] | Potency [6] | Potency [19] | Potency [7] | outcome [8] | max response [20] -12.4% | Potency [11] | max response [12] -5.92% | Potency [13]
